# Measurements taken from PubChem BioAssay.
# A number with no mark means an inactive call. The source made the active and inactive calls. Rule as the data show it: active = fold change permeability below about 0.7 or above about 1.3; inactive = in between.
# Test: compounds altering in vitro BBB leakiness – cell-based, FITC-avidin fluorescence, HTS, primary screen (AID 1963498); also: test concentration not given here
# Settings: brain endothelial barrier, actives lie on both sides
row,SMILES,fold change permeability
1,COc1cc([C@@H]2c3cc4c(cc3[C@H](O)[C@H]3COC(=O)[C@H]23)OCO4)cc(OC)c1OC,1.2
2,CN(C(=O)Cc1ccc(Cl)c(Cl)c1)C(CN1CCCC1)c1cccc(OCC(=O)O)c1 (stereo unspecified),1.1
3,CCCC[N+]1(C)C2CC(OC(=O)[C@H](CO)c3ccccc3)CC1C1OC12 (stereo partly specified),0.8
4,CCn1cc(C(=O)O)c(=O)c2ccc(C)nc21,0.9
5,CC(C(O)c1ccc(O)cc1)N1CCC(Cc2ccccc2)CC1 (stereo unspecified),1.3 (active)
6,NC(CCP(=O)(O)O)C(=O)O (stereo unspecified),1
7,C[C@@H]1[C@@H]2Cc3ccc(O)cc3[C@@]1(C)CCN2CC1CC1,1.3 (active)
8,CC(N)C(=O)OC(C)(C)Cc1ccc(Cl)cc1 (stereo unspecified),1.1
9,CCN1C[C@]2(COC)[C@H](O)C[C@H](OC)[C@]34C1[C@H]([C@H](OC)[C@H]23)[C@]1(OC(C)=O)[C@H]2[C@@H](OC(=O)c3ccccc3)[C@](O)(C[C@H]24)[C@@H](OC)[C@@H]1O,1
10,Clc1ccc(CO/N=C(\Cn2ccnc2)c2ccc(Cl)cc2Cl)c(Cl)c1,1.6 (active)
11,CC(N)c1cccc(Cl)c1Cl (stereo unspecified),1.1
12,CS(=N)(=O)CC[C@H](N)C(=O)O (stereo partly specified),0.8
13,NCC(O)c1ccc(O)cc1 (stereo unspecified),0.9
14,CN[C@@H]1C[C@@H](c2ccc(Cl)c(Cl)c2)c2ccccc21,1.2
15,O=C(O)[C@@H]1CCN1,1
16,N#CC(C#N)=Cc1ccc(O)c(O)c1,1.2
17,COc1cc(C(O)CN)ccc1O (stereo unspecified),0.9
18,C[N+]1(C)CCOC(O)(c2ccc(-c3ccc(C4(O)C[N+](C)(C)CCO4)cc3)cc2)C1 (stereo unspecified),1.1

row,SMILES,fold change permeability
1,NC(=O)CN1CC(O)CC1=O (stereo unspecified),0.8
2,NCCc1c[nH]c2ccc(O)cc12,1
3,CC(C)(O)[C@@H]1C2OC(=O)C1[C@]1(O)C[C@H]3O[C@]34C(=O)O[C@H]2[C@]14C (stereo partly specified) (tested in a mixture with another compound),1.1
4,O=C(O)c1nn(Cc2ccc(Cl)cc2Cl)c2ccccc12,1.9 (active)
5,CC(=O)c1c(O)c(C)c(O)c(Cc2c(O)c3c(c(C(=O)/C=C/c4ccccc4)c2O)OC(C)(C)C=C3)c1O,2 (active)
6,COc1ccc(C(CN(C)C)C2(O)CCCCC2)cc1 (stereo unspecified),1
7,O=C(N[C@H]1CN2CCC1CC2)c1ccc(Cl)cc1,1.3 (active)
8,NC(CP(=O)(O)O)C(=O)O (stereo unspecified),1
9,CCCN(CCC)C1CCc2cccc(O)c2C1 (stereo unspecified),1
10,C[C@]12CCC3C(CC[C@H]4C[C@H](O)CC[C@]34C)C1CC[C@@H]2C(=O)CO (stereo partly specified),1.1
11,S=C(NC1CCCCC1)N1CCC(c2cnc[nH]2)CC1,1.6 (active)
12,N[C@@]1(C(=O)O)CC[C@@H](C(=O)O)C1,1
13,CCCN1CCC[C@H](c2cccc(O)c2)C1,1
14,Cc1ccc(S(=O)(=O)N[C@@H](CCCCN)C(=O)CCl)cc1,1.4 (active)
15,NCCc1c[nH]c2ccccc12,1.4 (active)
16,Nc1ccncc1,0.9
17,C[N+]1(C)CCN(c2ccccc2)CC1,1.2
18,C#CCOC(=O)C1=CCCN(C)C1,1
